Data taken from PubChem BioAssay.
Active and inactive are the calls of the source.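 How the source made its calls, unless noted: active means visual image review flags a hit and inhibition of aggregation exceeds 20%; inconclusive means visual hit but inhibition at or below 20%; inactive means no hit on visual image review.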

Tests used:
[1] = inhibitors of TNFa-induced NFkB p65 translocation, primary screen, imaging, HUVEC, MLSMR starter and 10KST1 sets (AID 438;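 active means inhibition above 20% together with a positive visual image hit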;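 further: compound added about 3h40 before a 20 min TNFalpha stimulation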;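 on inhibition: signal is the nuclear over cytoplasmic p65 intensity ratio per well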); settings: HUVEC TNFa-induced p65 nuclear translocation; cell count: measured here: nuclei count (cytotoxicity indicator), at 2.08 µM; inhibition: at 2 µM, stronger effect = higher value, 0% TNFa-plus-vehicle, 100% no-TNFa wells
[2] = inhibitors of mutant huntingtin aggregation, primary screen, imaging, exon1htt(103Q)mCFP cells, high-content imaging (AID 483); settings: exon1htt(103Q)mCFP cell line, aggregate imaging, at 2 µM; inhibition of aggregation: stronger effect = higher value; nuclei count: measured here: cell count, toxicity;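 further: compound exposure lasted 3 days before fixation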;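 on nuclei count: percent of the per-plate median nuclei count of sample wells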
[3] = inhibitors of E-selectin induction by TNFa, primary screen, imaging, HUVEC, immunofluorescence, MLSMR starter and 10KST1 sets (AID 487;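 active means visually confirmed hit in the image check and inhibition above 20%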;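 on inhibition: signal is fraction of cell area covered by stained E-selectin grains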;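 on nuclei count: 100% = median nuclei count of all wells on the same plate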); settings: HUVEC TNFalpha-induced E-selectin immunofluorescence imaging, at 2 µM; inhibition: stronger effect = higher value; nuclei count: measured here: cell number, toxicity
[4] = target: Voltage-gated potassium channel subunit beta-2 (Rattus norvegicus) (UniProt P62483); assay: KvBeta enzyme negative modulators, primary screen, biochemical, NADPH fluorescence (AID 622;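 active means fluorescence slope higher than the sample average by over 3 SD, cut at about -0.22 in these data, passing the limit was not always enough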;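 further: slope of raw intensity against log time taken from 70 to 1610 s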); settings: recombinant KvBeta, 4-cyanobenzaldehyde reduction, at 10 µM, stronger effect = higher value
[5] = target: Voltage-gated potassium channel subunit beta-2 (Rattus norvegicus) (UniProt P62483); assay: KvBeta positive modulators, primary screen, biochemical, NADPH fluorescence (AID 623;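 active means NADPH fluorescence slope more negative than the mean of all samples by about 3 SD, 99.7% confidence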;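 further: fluorescence intensity change per second fitted from 20 to 320 s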); settings: Recombinant KvBeta, NADPH fluorescence decrease slope, 10 min; at 10 µM; stronger effect = lower value
[6] = target: Alpha-2C adrenergic receptor (Homo sapiens) (UniProt P18825); assay: modulators of alpha2C/GIRK thallium flux, primary screen, cell-based, HEK293 alpha2C/GIRK1/2 (AID 624;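 active means fluorescence slope after compound addition differing from the mean of all screened samples at 99.7% confidence, in either direction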;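 further: slope of fluorescence ratio to pre-addition baseline per second over 15 to 24 s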); settings: thallium flux BTC fluorescence, at 10 µM, actives lie on both sides
[7] = inhibitors of Sendai virus-induced IRF3 signaling, primary screen, TLR/RLR signaling modifier project, cell-based, Sendai virus stimulus, luciferase, 10K MLSCN set (AID 602276;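 active means inhibition at or above 50% at 10 µM; inactive means inhibition below 50%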;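 further: firefly luciferase from ISG56 promoter only with Renilla not read in this screen; 0% = Sendai virus plus DMSO and 100% = medium plus DMSO without virus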); settings: HEK293 RL24 IRF3 luciferase reporter, at 10 µM, stronger effect = higher value
[8] = inhibitors of poly I:C-induced TLR3 signaling, primary screen, cell-based, poly I:C stimulus, luciferase, 10K MLSCN set (AID 602277;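 active means inhibition of the reporter signal at or above 50%; inactive means inhibition below 50%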); settings: HEK293-TLR3 RL24 IRF3 luciferase reporter, at 10 µM, stronger effect = higher value

Alpha-2C adrenergic receptor (Homo sapiens), sequence (P18825 whole entry, looked up): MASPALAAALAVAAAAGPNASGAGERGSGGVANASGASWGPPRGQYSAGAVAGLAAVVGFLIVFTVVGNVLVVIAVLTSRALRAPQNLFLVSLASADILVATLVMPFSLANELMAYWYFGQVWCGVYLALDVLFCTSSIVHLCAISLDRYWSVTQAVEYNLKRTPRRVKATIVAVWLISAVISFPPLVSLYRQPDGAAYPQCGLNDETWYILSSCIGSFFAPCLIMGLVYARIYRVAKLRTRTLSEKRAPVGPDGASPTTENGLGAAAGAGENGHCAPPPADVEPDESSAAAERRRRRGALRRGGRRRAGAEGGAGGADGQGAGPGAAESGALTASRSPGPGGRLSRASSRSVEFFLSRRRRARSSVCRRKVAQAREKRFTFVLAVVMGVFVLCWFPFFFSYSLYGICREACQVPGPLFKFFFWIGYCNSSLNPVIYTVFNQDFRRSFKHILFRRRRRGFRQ
Voltage-gated potassium channel subunit beta-2 (Rattus norvegicus), sequence (P62483 whole entry, looked up): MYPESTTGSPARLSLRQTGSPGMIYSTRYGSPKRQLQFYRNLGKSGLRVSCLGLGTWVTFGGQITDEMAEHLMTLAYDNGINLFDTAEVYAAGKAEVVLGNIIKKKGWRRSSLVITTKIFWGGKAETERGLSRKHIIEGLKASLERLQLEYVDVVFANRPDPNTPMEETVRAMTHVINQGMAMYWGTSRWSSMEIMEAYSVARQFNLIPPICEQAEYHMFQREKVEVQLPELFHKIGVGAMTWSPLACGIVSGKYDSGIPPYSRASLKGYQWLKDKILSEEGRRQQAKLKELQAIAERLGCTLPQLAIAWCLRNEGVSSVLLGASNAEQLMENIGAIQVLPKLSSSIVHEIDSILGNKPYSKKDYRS

| SMILES | cell count [1] | inhibition [1] | inhibition of aggregation [2] | nuclei count [2] | inhibition [3] | nuclei count [3] | fluorescence slope [4] | NADPH fluorescence slope [5] | slope [6] | inhibition [7] | inhibition [8] |
| --- | --- | --- | --- | --- | --- | --- | --- | --- | --- | --- | --- |
| COc1ccc(CCNC(=O)C2CCN(S(=O)(=O)c3cc(OC)ccc3OC)CC2)cc1 | 269 | -5.3% (inactive) | 3% (inactive) | 93.2% | -26.1% (inactive) | 98.3% | -0.39 (inactive) | -6.1e-05 (inactive) | 0.00597 (inactive) | 14.7% (inactive) | 31.4% (inactive) |
| COc1cccc(-c2csc(N3CCN(CC(=O)Nc4ccc5c(c4)OCO5)CC3)n2)c1 | 262 | 3.1% (inactive) | -24.6% (inactive) | 88.4% | -4.3% (inactive) | 91.2% | -0.622 (inactive) | -1.3e-05 (inactive) | 0.00556 (inactive) | -45.8% (inactive) | -62.6% (inactive) |
| Cc1ccc(C)c(S(=O)(=O)NCc2cccnc2)c1 | 597 | -0.6% (inactive) | -6.9% (inactive) | 114% | -89.8% (inactive) | 119% | -0.467 (inactive) | -5.5e-05 (inactive) | 0.00658 (inactive) | 141% (active) | 100% (active) |
| CC(C)OC(=O)CN1C(=O)C(C)(C)Oc2ccc(C(=O)NC3CC3)cc21 | 537 | -6.7% (inactive) | 18% (inactive) | 104% | -11.5% (inactive) | 102% | -0.496 (inactive) | -7.2e-05 (inactive) | 0.00477 (inactive) | 14.5% (inactive) | 17.5% (inactive) |
| Cn1c(SCC(=O)c2cc3ccccc3o2)nnc1-c1ccccc1 | 621 | 8% (inactive) | -8.5% (inactive) | 66% | -44.5% (inactive) | 106% | -0.527 (inactive) | -2.6e-05 (inactive) | 0.00718 (inactive) | 10.2% (inactive) | 16.3% (inactive) |
| CCOC(=O)CN1CC23C=CC(O2)C(C(=O)Nc2ccc(C(C)=O)cc2)C3C1=O (stereo not drawn) | 813 | -6.9% (inactive) | -2.6% (inactive) | 127% | -18.4% (inactive) | 127% | -0.574 (inactive) | -2.3e-05 (inactive) | 0.00637 (inactive) | -3.34% (inactive) | 7.25% (inactive) |
| Nn1c(SCC(=O)Nc2ccc(Oc3ccccc3)cc2)nnc1C1CC1 | 331 | -12.3% (inactive) | 17.5% (inactive) | 91.2% | -57.3% (inactive) | 132% | -0.378 (inactive) | 1.7e-05 (inactive) | 0.00645 (inactive) | -8.58% (inactive) | -16% (inactive) |
| CC(C)CCNc1cc(=O)n(C)c(=O)n1C | 686 | -3.9% (inactive) | -15.5% (inactive) | 108% | 28.9% (inactive) | 88% | -0.459 (inactive) | 5e-05 (inactive) | 0.00778 (inactive) | 0.49% (inactive) | 8.23% (inactive) |
| Cc1cccc2c1nc(-c1ccccc1)n1cnnc21 | 345 | -10.7% (inactive) | -2.7% (inactive) | 73% | -58% (inactive) | 114% | -0.452 (inactive) | -2.6e-08 (inactive) | 0.00423 (inactive) | -15.9% (inactive) | -12.4% (inactive) |
| CCc1nnc(SCc2cn3c(C)cc(C)nc3n2)n1N | 571 | -13.6% (inactive) | -13.3% (inactive) | 104% | 2.4% (inactive) | 143% | -0.284 (inactive) | -5.4e-06 (inactive) | 0.00669 (inactive) | -4.74% (inactive) | 4.52% (inactive) |
| O=C(c1ccco1)N1CCN(S(=O)(=O)c2ccc3c(c2)CCN3C(=O)C2CCC2)CC1 | 600 | 1.2% (inactive) | 22.2% (inactive) | 97% | -53.2% (inactive) | 115% | -0.425 (inactive) | -3.6e-06 (inactive) | 0.00394 (inactive) | -18.7% (inactive) | -87.3% (inactive) |
| Cc1cccc(Nc2nc3c(c(=O)n(C)c(=O)n3C)n2Cc2ccccc2)c1 | 470 | 7.2% (inactive) | 6.5% (inactive) | 94.7% | -73.5% (inactive) | 106% | -0.588 (inactive) | -2.8e-05 (inactive) | 0.00618 (inactive) | 3.57% (inactive) | 20.4% (inactive) |
| CCn1c(SCc2cccc(C(F)(F)F)c2)nnc1-c1ccco1 | 616 | 4.8% (inactive) | 4.5% (inactive) | 94.1% | -15.2% (inactive) | 104% | -0.414 (inactive) | -3.6e-05 (inactive) | 0.00568 (inactive) | 13.2% (inactive) | 3.48% (inactive) |
